Assay [1] deals with bovine Estrogen Receptor (ER), ESR1 (gene 407238) (UniProt P49884). In words: NVS_NR_bER: NovaScreen (NVS) Nuclear Receptor Binding Assay for bovine Estrogen Receptor (ER) (AID 2283345).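 Further: actives lower the bound radioligand count which means they displace the ER ligand.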 The method in brief: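 Displacement of a radioligand from estrogen receptor in bovine uterine membrane preparations; scintillation signal taken at 18 hours, DMSO as baseline. Single-concentration duplicates (25 uM) preceded concentration-response follow-up of actives.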
Chain of bovine Estrogen Receptor (ER), ESR1 (gene 407238) (P49884 whole entry, looked up): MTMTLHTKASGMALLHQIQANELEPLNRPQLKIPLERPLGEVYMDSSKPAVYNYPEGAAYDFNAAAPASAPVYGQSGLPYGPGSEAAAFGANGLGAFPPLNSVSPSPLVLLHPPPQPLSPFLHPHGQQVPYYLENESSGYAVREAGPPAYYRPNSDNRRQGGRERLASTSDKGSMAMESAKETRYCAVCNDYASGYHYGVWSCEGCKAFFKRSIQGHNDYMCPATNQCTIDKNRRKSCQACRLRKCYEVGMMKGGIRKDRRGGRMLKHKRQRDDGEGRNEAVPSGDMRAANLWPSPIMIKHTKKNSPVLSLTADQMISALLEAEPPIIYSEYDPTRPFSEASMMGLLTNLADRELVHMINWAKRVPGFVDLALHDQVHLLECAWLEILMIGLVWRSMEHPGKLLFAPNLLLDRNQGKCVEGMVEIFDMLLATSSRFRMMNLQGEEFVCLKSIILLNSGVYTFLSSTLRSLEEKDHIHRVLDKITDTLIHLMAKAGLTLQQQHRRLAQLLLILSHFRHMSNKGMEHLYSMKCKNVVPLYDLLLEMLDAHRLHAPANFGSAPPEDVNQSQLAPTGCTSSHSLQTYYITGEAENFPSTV

Assay [2] has as its target Estrogen receptor (Homo sapiens) (UniProt P03372). In words: OT_ER_ERaERa_0480: Odyssey Thera (OT) 8-hour HEK293T Protein-Complementation Assay for Estrogen Receptor-alpha/-alpha Homodimer (AID 2283351).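 Further: rise in fluorescence from reassembled reporter fragments on ERα LBD homodimer in nucleus or whole cell.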 In short, it runs like this:
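HEK293T cells stably expressing a PCA pair of ER alpha LBD (residues 310-547) were dosed for 8 hours. The gain in fluorescence intensity, nuclear for agonists and whole-cell for antagonists, was measured by laser scanning cytometry against DMSO vehicle.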

The target in assay [3] is T1, Estrogen receptor (Homo sapiens) + Estrogen receptor beta (Homo sapiens) (UniProt P03372+Q92731). The assay is described as follows: OT_ER_ERaERb_0480: Odyssey Thera (OT) 8-hour HEK293T Protein-Complementation Assay for Estrogen Receptor-alpha/-beta Heterodimer (AID 2283352). The method in brief:
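HEK293T protein-fragment complementation assay of ER-alpha/ER-beta LBD heterodimerisation, read 8 h after dosing. Mean nuclear/cytoplasmic fluorescence intensity measured by laser scanning cytometry; gain of signal fitted relative to DMSO.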

For assay [4], the target named is T1, Estrogen receptor (Homo sapiens) + Estrogen receptor beta (Homo sapiens). The assay is described as follows: OT_ER_ERaERb_1440: Odyssey Thera (OT) 24-hour HEK293T Protein-Complementation Assay for Estrogen Receptor-alpha/-beta Homodimer (AID 2283356).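 Further: heteromer of ER alpha and ER beta binding domains; hits raise reporter fluorescence and both agonists and antagonists give an increase.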 The method in brief: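 HEK293T stably expressing a PCA of ER alpha LBD (aa 310-547) and ER beta LBD (aa 263-489). After 24 h compound exposure, mean fluorescence intensity in nucleus (agonists) or nucleus and cytoplasm (antagonists) measured by laser scanning cytometry versus vehicle.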

The target of assay [5] is Estrogen receptor beta (Homo sapiens) (UniProt Q92731). In words: OT_ER_ERbERb_0480: Odyssey Thera (OT) 8-hour HEK293T Protein-Complementation Assay for Estrogen Receptor-beta/-beta Homodimer (AID 2283357).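 Further: active means signal gain over DMSO baseline.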 The method in brief:
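ER-beta LBD homodimer PCA stably expressed in HEK293T; 8 h compound exposure, then formaldehyde fixation and Draq5 staining. Gain in nuclear/cytoplasmic fluorescence intensity versus DMSO vehicle, read on laser scanning cytometer.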

In assay [6] the target is Estrogen receptor (Homo sapiens) (UniProt P03372). In words: OT_ER_ERaERa_1440: Odyssey Thera (OT) 24-hour HEK293T Protein-Complementation Assay for Estrogen Receptor-alpha/-alpha Homodimer (AID 2283349).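 Further: hits raise fluorescence above DMSO for agonists and antagonists alike.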 The method in brief:
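HEK293T, stable ERα LBD (aa 310-547) homodimer PCA; 24 h compound exposure; mean fluorescence intensity (nuclear for agonists, nuclear plus cytoplasmic for antagonists) vs vehicle; positive fitting direction, DMSO baseline.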

Assay [7] addresses Androgen Receptor/SRC-1 Co-activator, AR (gene 367) (UniProt P10275). The assay is described as follows: OT_AR_ARSRC1_0480: Odyssey Thera (OT) 8-hour HEK293T Protein-Complementation Assay for Androgen Receptor/SRC-1 Co-activator (AID 2283354).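 Further: hits raise the complementation signal above DMSO so AC50 marks enhancers.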 The method in brief: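 Reconstituted split-Venus YFP signal from AR–SRC-1 interaction, read by imaging 8 h post-dose in stable HEK293T lines. The 488 nm nucleus-to-cytoplasm ratio (≥400 cells/image) was fitted upward against DMSO.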

The target of assay [8] is human Constitutive Androstane Receptor (CAR), NR1I3 (gene 9970) (UniProt Q14994). The assay is described as follows: NVS_NR_hCAR_Antagonist: NovaScreen (NVS) Nuclear Receptor Binding Assay for human Constitutive Androstane Receptor Antagonism (CAR) (AID 2283344). In short, it runs like this: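 Single 25 uM duplicate primary screen, with concentration-series follow-up on actives. Cell-free binding format run in antagonist mode, TR-FRET signal taken 1 h post-dose; activity is signal loss relative to DMSO.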
Chain of human Constitutive Androstane Receptor (CAR), NR1I3 (gene 9970) (Q14994 whole entry, looked up): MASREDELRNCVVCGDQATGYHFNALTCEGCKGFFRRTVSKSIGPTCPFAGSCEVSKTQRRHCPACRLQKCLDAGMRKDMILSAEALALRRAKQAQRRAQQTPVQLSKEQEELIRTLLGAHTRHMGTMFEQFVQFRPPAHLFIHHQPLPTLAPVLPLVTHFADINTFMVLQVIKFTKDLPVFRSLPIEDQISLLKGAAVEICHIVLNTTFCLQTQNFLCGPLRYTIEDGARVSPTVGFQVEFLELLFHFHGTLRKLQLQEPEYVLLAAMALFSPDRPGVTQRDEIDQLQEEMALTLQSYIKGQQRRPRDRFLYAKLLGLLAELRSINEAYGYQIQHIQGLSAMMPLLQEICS

Assay [9] concerns guinea pig Histamine Receptor (H2), gene 100729734. The assay is described as follows: NVS_GPCR_gH2: NovaScreen (NVS) G Protein-Coupled Receptor Assay for guinea pig Histamine Receptor (H2) (AID 2283342). In short, it runs like this: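 Guinea pig striatal membrane preparation with specific radioligand; bound counts measured by filtration and scintillation 1 h post-dosing, DMSO as baseline. Chemicals passing a 25 uM duplicate screen were titrated to a 50 uM maximum.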

In the next assay the test system is NCBI gene 100848466. The assay is described as follows: NVS_NR_bPR: NovaScreen (NVS) Nuclear Receptor Binding Assay for bovine Progextron Receptor (PR) (AID 2283343).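 On AC50: actives lower bound radioligand signal below DMSO meaning displacement of the label.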 In short, it runs like this: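 Competitive radioligand binding with membranes from bovine uterus, scintillation read-out at 18 h post-dose. Compounds first tested in duplicate at 25 uM, then actives in concentration series; loss-of-signal relative to DMSO.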

In assay [10] the target is chimpanzee Androgen Receptor (AR), AR (gene 747460) (UniProt O97775). In words: NVS_NR_cAR: NovaScreen (NVS) Nuclear Receptor Binding Assay for chimpanzee Androgen Receptor (AR) (AID 2283346).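 Further: radioligand displacement from AR measured by scintillation counting in a cell-free assay; a loss of bound radioligand signal versus DMSO counts as binding.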 In short, it runs like this: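 Cell-free competition binding with insect-cell (Sf9/Sf21) extracted chimpanzee AR; scintillation signal from lysate at 72 h. Screened in duplicate at 25 uM, then concentration-response for actives; fitting relative to DMSO.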
Chain of chimpanzee Androgen Receptor (AR), AR (gene 747460) (O97775 whole entry, looked up): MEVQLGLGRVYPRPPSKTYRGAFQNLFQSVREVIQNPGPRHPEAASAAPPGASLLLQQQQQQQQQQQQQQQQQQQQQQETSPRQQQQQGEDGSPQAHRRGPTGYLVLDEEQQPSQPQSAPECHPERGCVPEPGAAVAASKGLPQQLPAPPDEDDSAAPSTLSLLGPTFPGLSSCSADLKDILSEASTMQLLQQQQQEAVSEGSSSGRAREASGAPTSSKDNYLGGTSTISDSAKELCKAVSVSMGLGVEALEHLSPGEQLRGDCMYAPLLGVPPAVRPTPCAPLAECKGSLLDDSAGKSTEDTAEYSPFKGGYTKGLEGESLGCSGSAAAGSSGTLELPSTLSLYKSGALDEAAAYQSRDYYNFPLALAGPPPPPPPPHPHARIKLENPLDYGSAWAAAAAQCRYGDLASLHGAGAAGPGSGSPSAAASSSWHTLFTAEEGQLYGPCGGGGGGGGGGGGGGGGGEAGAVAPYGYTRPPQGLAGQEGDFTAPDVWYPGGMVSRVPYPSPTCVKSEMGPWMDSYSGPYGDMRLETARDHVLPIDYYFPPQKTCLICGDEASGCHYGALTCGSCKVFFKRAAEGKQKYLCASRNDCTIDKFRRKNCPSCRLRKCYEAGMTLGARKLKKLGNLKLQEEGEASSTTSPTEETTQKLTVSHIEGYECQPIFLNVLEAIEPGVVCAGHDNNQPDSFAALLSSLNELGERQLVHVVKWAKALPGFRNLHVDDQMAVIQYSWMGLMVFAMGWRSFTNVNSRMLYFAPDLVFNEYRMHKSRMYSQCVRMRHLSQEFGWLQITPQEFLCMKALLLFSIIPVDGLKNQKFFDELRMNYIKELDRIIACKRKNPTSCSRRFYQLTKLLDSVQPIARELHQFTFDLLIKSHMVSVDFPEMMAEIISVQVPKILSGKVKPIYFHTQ

In the next assay the target is PGR (gene 5241) (UniProt P06401). In words: NVS_NR_hPR: NovaScreen (NVS) Nuclear Receptor Binding Assay for human Progestron Receptor (PR) (AID 2283360).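 Further: active means loss of bound radioligand signal versus DMSO baseline.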 The method in brief: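 T47D-derived receptor preparation, cell-free, with tritiated or iodinated radioligand displacement measured by scintillation 18 h post-dosing. Single 25 uM duplicate screen, then concentration series; signal loss relative to DMSO.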

The target of assay [11] is Androgen Receptor/SRC-1 Co-activator, AR (gene 367) (UniProt P10275). The assay is described as follows: OT_AR_ARSRC1_0960: Odyssey Thera (OT) 16-hour HEK293T Protein-Complementation Assay for Androgen Receptor/SRC-1 Co-activator (AID 2283353).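 Further: actives raise the signal above DMSO so potency reflects increased AR and SRC-1 complex.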 The method in brief: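 Endpoint is gain-of-signal N/C fluorescence ratio in the 488 nm channel versus DMSO, from at least 400 cells per image, measured 16 h post-dosing. Cells: HEK293T stably carrying split-Venus AR/SRC-1 complementation constructs.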
Chain of Androgen Receptor/SRC-1 Co-activator, AR (gene 367) (P10275 whole entry, looked up): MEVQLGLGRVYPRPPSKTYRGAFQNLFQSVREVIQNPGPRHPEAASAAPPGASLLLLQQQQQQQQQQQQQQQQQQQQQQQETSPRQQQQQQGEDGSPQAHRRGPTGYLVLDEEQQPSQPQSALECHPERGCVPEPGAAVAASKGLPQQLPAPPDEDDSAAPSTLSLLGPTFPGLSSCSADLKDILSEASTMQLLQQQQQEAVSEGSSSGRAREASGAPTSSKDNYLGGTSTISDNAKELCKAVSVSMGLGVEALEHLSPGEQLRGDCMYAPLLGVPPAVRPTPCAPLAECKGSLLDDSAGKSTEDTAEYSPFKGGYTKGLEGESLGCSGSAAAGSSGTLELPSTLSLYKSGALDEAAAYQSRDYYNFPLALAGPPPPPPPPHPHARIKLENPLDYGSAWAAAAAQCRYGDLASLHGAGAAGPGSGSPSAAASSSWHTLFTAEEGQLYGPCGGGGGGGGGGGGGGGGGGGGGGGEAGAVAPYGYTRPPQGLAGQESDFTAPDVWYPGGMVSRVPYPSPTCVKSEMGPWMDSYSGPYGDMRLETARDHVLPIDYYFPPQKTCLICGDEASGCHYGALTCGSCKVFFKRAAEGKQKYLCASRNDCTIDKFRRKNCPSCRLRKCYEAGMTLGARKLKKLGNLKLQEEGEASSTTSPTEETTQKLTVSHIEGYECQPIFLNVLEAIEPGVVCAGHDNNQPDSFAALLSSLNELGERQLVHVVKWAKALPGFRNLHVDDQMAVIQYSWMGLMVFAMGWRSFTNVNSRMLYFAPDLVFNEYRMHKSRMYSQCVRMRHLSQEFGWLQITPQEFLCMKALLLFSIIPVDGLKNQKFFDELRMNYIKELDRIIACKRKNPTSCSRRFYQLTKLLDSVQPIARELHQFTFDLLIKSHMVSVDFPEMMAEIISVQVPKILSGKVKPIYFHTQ

Assay [12] concerns the target Retinoic acid receptor alpha (Homo sapiens) (UniProt P10276). The assay is described as follows: NVS_NR_hRAR_Antagonist: NovaScreen (NVS) Nuclear Receptor Binding Assay for human Retinoic Acid Alpha Receptor Antagonism (RAR) (AID 2283358). The method in brief:
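RARalpha antagonism was read by TR-FRET as loss of binding signal versus DMSO, 2 h after chemical addition, in a biochemical format. Single-concentration duplicates (25 uM) were run first, and actives were retested in concentration series.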

The target of assay [13] is human Thyroid Receptor Alpha (TRa), THRA (gene 7067) (UniProt P10827). In words: NVS_NR_hTRa_Antagonist: NovaScreen (NVS) Nuclear Receptor Binding Assay for human Thyroid Receptor Alpha Antagonism (TRa) (AID 2283362). The method in brief: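 Cell-free AlphaLISA chemiluminescent binding read 1 h after dosing, antagonist mode; signal loss versus DMSO baseline. Primary screen in duplicate at 25 uM, then concentration series for actives.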

Several values for one entry are separate records, joined by “and”; a condition that tells them apart may be missing. Equal values may be shown once. Results filed as inconclusive are left out. More than one record can exist for a structure, and the calls need not agree. Activity calls are given as the source filed them. How the source made its calls: active means hit-call score of the fitted dose curve at least 0.9, where 1 is the maximum; inconclusive means response in the unintended direction; inactive means score below 0.9.

T1 sequence (P03372 whole entry, looked up, the tested form may be a part): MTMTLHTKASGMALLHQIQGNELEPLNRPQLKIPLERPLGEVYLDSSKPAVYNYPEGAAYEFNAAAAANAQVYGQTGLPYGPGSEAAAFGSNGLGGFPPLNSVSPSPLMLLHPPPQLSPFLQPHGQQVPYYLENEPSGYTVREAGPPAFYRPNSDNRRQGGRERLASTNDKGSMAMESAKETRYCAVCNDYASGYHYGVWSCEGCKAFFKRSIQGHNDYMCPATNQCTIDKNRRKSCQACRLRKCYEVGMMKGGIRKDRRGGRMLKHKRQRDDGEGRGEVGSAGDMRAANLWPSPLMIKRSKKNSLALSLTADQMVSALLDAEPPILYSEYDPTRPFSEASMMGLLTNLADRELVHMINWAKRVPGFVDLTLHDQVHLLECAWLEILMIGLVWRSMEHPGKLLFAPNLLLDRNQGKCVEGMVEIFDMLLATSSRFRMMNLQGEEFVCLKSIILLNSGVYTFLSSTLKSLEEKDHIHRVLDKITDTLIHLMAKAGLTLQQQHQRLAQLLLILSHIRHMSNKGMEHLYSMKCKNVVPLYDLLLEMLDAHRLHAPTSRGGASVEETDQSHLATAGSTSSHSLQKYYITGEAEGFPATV
T1 sequence (Q92731 whole entry, looked up, the tested form may be a part): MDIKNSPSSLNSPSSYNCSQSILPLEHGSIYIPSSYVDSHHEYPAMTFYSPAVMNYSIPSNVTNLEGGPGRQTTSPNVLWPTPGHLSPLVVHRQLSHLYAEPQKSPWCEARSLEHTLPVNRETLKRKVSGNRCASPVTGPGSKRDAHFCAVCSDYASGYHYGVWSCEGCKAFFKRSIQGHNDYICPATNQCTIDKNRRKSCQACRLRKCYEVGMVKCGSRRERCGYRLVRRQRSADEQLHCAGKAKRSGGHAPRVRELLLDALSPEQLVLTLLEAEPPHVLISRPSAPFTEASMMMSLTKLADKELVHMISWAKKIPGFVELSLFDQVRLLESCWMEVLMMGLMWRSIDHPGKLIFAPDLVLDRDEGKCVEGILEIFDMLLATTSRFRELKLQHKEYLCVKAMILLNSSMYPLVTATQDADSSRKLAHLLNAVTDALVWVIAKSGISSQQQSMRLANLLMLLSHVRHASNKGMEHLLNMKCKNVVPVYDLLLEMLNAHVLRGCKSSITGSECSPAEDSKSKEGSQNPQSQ
Chain of Estrogen receptor (Homo sapiens) (P03372 whole entry, looked up, the tested form may be a part): as the sequence (P03372 whole entry, looked up, the tested form may be a part) above
Chain of Estrogen receptor beta (Homo sapiens) (Q92731 whole entry, looked up, the tested form may be a part): as the sequence (Q92731 whole entry, looked up, the tested form may be a part) above

As for `CC(C)OC(=O)Nc1ccccc1`, the compound was called inactive in assay [1] and in assay [2].

In the case of `O=S(=O)(c1ccc(Cl)cc1)c1ccc(Cl)cc1`, the compound was classed as inactive in [1], in assay [2], in assay [3], in assay [4] and in [5].

As for `O=[N+]([O-])c1c(Cl)c(Cl)cc(Cl)c1Cl`, the compound was classed as inactive in assay [1].

Turning to `CCCCCCCCCCCCCCCC[n+]1ccccc1`, in assay [1], the compound was classed as inactive.

As to `CCOP(=S)(OCC)Oc1nc(Cl)c(Cl)cc1Cl`, in assay [1], the compound was classed as inactive. In addition, the AC50 in assay [6] is 70.6 µM (active); in [2], 71.3 µM (active); in assay [3] it was 50 µM (active); in assay [7], 78.9 µM (active); in assay [4], 61.5 µM (active); in assay [5] it was 58.9 µM (active).

Turning to `Cc1ccccc1N`, the result in assay [8] was inactive.

`O=C(Cc1ccccc1)c1ccccc1`: the compound was classed as inactive in assay [1], in assay [6] and in [2].

Turning to `C=C(C)C(=O)[O][Sn]([CH2]CCC)([CH2]CCC)[CH2]CCC`, the half-maximal activity concentration (AC50) in assay [9] was 2.23 µM (active); with NCBI gene 100848466, 3.89 µM (active); in assay [10], 12.1 µM (active); with PGR (gene 5241) it was 3.42 µM (active). Also, the compound was classed as inactive in assay [1], in assay [6], in [2], in assay [3], in [4] and in assay [5].

Regarding `COP(=O)(OC)O/C(=C\Cl)c1cc(Cl)c(Cl)cc1Cl`, the result in assay [1], in assay [2] and in [7] was inactive. Also, the AC50 in [11] is 67.5 µM (active).

With `C[C@]12CC[C@H](O)CC1=CC[C@@H]1[C@@H]2CC[C@]2(C)C(=O)CC[C@@H]12`, the figures for the concentration at half-maximal activity (AC50) in [1], in assay [10] and in [5] were 3.16 µM (active), 1.88 µM (active) and 3.91 µM (active), respectively.

For `CC(=O)[O][Hg][c]1ccccc1`, the AC50 in [9] was 11.4 µM (active); in [10], 29.1 µM (active); in [11], 1.86 µM (active); in assay [7], 3.4 µM (active). The result in assay [6], in assay [2], in assay [4] and in assay [5] was inactive.

With `CC(C)(c1ccc(OCC2CO2)cc1)c1ccc(OCC2CO2)cc1` (stereo unspecified), the outcome in [1], in [10], in assay [6], in [2], in assay [3] and in assay [7] was inactive. The compound was called inactive in [5] and in assay [12]. The AC50 in assay [11] is 79.1 µM (active).

As for `O=[N+]([O-])c1ccc2c3c(cccc13)CC2`, in assay [1], the outcome was inactive.

With `Clc1ccc(COC(Cn2ccnc2)c2ccc(Cl)cc2Cl)cc1` (stereo unspecified), the AC50 in assay [1] was 0.7 µM (active); in assay [10], 9.28 µM (active); in assay [4], 11.8 µM (active); in [12], 16.2 µM (active). The result in assay [6], in [2], in assay [5] and in [13] was inactive.

On to `ClCC(Cl)CCl`, for which the compound was called inactive (with NCBI gene 100848466; in [1]).

Take `C[C@]12CCC(=O)C[C@@H]1CC[C@@H]1[C@@H]2CC[C@]2(C)[C@@H](O)CC[C@@H]12`: the call (in the assay with NCBI gene 100848466; in assay [5]) was inactive. For the same compound, the AC50 was 6.23 µM (active) and 10.7 µM (active) and 5.44 µM (active) in [5]; 0.366 µM (active) in the assay with PGR (gene 5241).

On to `C[C@H]1CCCC(=O)CCC/C=C/c2cc(O)cc(O)c2C(=O)O1`, for which the AC50 in assay [1] was 0.0119 µM (active); in assay [2], 0.291 µM (active); in [3], 0.0558 µM (active); in assay [4] it was 0.24 µM (active); in assay [5] it was 0.0845 µM (active). The outcome in [11] and in assay [7] was inactive.

What is called AC50 is the concentration giving half of the maximal activity seen.

For the origin of these results see PubChem BioAssay (EPA / NIEHS).
